Measurements reported in PubChem BioAssay.
Calls of active or inactive are those of the source. Unless noted, how the calls were made is not given here.

Assays:
[1] = compound effects on lung adenocarcinoma cell viability – A549, calcein-AM fluorescence, 48 h, basal, profiling panel (AID 1162); settings: higher = more signal; further: test concentration not given here
[2] = compound effects on differentiated 3T3-L1 adipocyte viability – cell-based, 3T3-L1 adipocytes, calcein-AM fluorescence, 48 h, basal, profiling panel (AID 1163); settings: 3T3-L1 adipocytes viability, higher = more signal; further: test concentration not given here
[3] = compound effects on hepatocellular carcinoma cell viability – HepG2, calcein-AM fluorescence, 48 h, basal, profiling panel (AID 1164); settings: higher = more signal; further: test concentration not given here
[4] = compound effects on multiple myeloma cell viability – MM1S, calcein-AM fluorescence, 48 h, basal, profiling panel (AID 1165); settings: higher = more signal;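 further: viability of MM1S multiple myeloma cells under basal unstimulated conditions; test concentration not given here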
[5] = calcein-AM signal in unstimulated myeloma cells – cell-based, calcein-AM fluorescence, 48 h, PK04 Diversity Set, profiling panel (AID 1166); settings: RPMI8226 myeloma viability, higher = more signal;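 further: cells grown under basal conditions without added stimulus; test concentration not given here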
[6] = JC-1 mitochondrial signal, unstimulated HepG2 cells – cell-based, JC-1 fluorescence, 24 h, 100 nL compound, profiling panel (AID 1167); settings: HepG2 mitochondrial potential, higher = more signal; further: test concentration not given here
[7] = JC-1 mitochondrial signal, unstimulated adipocytes – cell-based, JC-1 fluorescence, 3T3-L1 adipocytes, 24 h, 100 nL compound, profiling panel (AID 1168); settings: JC-1 mitochondrial fluorescence, higher = more signal, called active from +8 up or from −8 down; further: test concentration not given here
[8] = JC-1 mitochondrial signal, unstimulated myeloma cells – cell-based, JC-1 fluorescence, RPMI8226, 24 h, 100 nL compound, profiling panel (AID 1169); settings: JC-1 mitochondrial potential fluorescence, higher = more signal; further: test concentration not given here
[9] = JC-1 mitochondrial signal, unstimulated MM1S myeloma – cell-based, JC-1 fluorescence, 24 h, 100 nL compound, profiling panel (AID 1170); settings: MM1S mitochondrial potential, higher = more signal; further: test concentration not given here
[10] = resazurin metabolic signal in A549 cells – cell-based, resazurin fluorescence, 24 h, PK04 Diversity Set, profiling panel (AID 1171); settings: A549 viability, higher = more signal, called active from +8 up or from −8 down; further: test concentration not given here
[11] = resazurin metabolic signal in HepG2 cells – cell-based, resazurin fluorescence, 24 h, PK04 Diversity Set, profiling panel (AID 1172); settings: HepG2 viability, higher = more signal; further: test concentration not given here
[12] = budding yeast growth changes without added modifier – OD600, strain BY4716, 24 h, basal condition, primary screen (AID 1173); settings: S. cerevisiae BY4716 growth, OD600, 24 h; higher = more signal, called active from +8 up or from −8 down
[13] = viability profiling in MM1S myeloma cells – cell-based, resazurin fluorescence, basal, 24 h, PK04 Diversity Set, profiling panel (AID 1174); settings: higher = more signal, called active from +8 up or from −8 down; further: test concentration not given here
[14] = molecular target: Dihydroorotate dehydrogenase (quinone), mitochondrial (Plasmodium falciparum (isolate 3D7)) (UniProt Q08210); assay: inhibition of P. falciparum DHODH – biochemical, C-terminal His tag, absorbance 600 nm, primary screen (AID 1175); settings: PfDHODH enzyme, DCIP absorbance 600 nm; higher = more signal, called active from +8 up or from −8 down;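 further: recombinant parasite enzyme with a five histidine tag at its C terminus; test concentration not given here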
[15] = inhibition of PAO1 biofilm formation – strain PAO1, LB-PBS medium, absorbance 600 nm, primary screen (AID 1176); further: test concentration not given here; settings: P. aeruginosa PAO1 growth/biofilm, A600, 12 h; higher = more signal
[16] = growth modulation of vineyard yeast isolate – strain RM11-1a, OD600, basal, 24 h, primary screen (AID 1177);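 further: cultures grown under basal conditions with no added stressor; test concentration not given here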; settings: S. cerevisiae RM11-1a growth, OD600, 24 h; higher = more signal, called active from +8 up or from −8 down
[17] = growth of efflux-deficient E. coli DRC39 – strain DRC39, OD650, 24 h, E. coli filamentation inducers, primary screen (AID 1178);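 further: growth measured as culture turbidity by optical density at 650 nm; test concentration not given here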; settings: E. coli DRC39 acrAB, higher = more signal, called active from +8 up or from −8 down
[18] = growth of efflux-deficient E. coli DRC39 – strain DRC39, OD650, 48 h, E. coli filamentation inducers, primary screen (AID 1179);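 further: screen aims at cell division blockers that make cells filament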; settings: E. coli DRC39 delta-acrAB growth, higher = more signal, called active from +8 up or from −8 down
[19] = viability profiling in RPMI8226 myeloma cells – cell-based, resazurin fluorescence, basal, 24 h, PK04 Diversity Set, profiling panel (AID 1180); settings: higher = more signal;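 further: RPMI8826 multiple myeloma cell line at 5000 cells per well; test concentration not given here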
[20] = molecular target: E3 ubiquitin-protein ligase XIAP (Homo sapiens) (UniProt P98170); assay: small molecules binding XIAP protein – biophysical, small-molecule microarray, fluorescence 635 nm, primary screen (AID 1181); settings: higher = more signal;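 further: score merges 667 nm emission and signal to noise over triplicate slides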
Chain of E3 ubiquitin-protein ligase XIAP (Homo sapiens) (P98170 whole entry, looked up): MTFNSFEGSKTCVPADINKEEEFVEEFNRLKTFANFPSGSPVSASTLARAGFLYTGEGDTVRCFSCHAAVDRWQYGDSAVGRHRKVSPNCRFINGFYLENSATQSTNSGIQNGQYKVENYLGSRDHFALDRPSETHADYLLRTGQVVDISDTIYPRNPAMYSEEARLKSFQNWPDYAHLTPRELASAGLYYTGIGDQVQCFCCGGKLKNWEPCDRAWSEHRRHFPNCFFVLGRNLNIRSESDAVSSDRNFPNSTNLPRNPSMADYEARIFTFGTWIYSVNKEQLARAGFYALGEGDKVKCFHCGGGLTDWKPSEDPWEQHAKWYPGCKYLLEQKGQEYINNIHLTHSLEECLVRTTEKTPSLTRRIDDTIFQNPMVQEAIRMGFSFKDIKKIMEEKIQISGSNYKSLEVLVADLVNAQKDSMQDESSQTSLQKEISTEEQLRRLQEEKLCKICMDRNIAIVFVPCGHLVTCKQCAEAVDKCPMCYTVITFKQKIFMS

Chain of Dihydroorotate dehydrogenase (quinone), mitochondrial (Plasmodium falciparum (isolate 3D7)) (Q08210 whole entry, looked up): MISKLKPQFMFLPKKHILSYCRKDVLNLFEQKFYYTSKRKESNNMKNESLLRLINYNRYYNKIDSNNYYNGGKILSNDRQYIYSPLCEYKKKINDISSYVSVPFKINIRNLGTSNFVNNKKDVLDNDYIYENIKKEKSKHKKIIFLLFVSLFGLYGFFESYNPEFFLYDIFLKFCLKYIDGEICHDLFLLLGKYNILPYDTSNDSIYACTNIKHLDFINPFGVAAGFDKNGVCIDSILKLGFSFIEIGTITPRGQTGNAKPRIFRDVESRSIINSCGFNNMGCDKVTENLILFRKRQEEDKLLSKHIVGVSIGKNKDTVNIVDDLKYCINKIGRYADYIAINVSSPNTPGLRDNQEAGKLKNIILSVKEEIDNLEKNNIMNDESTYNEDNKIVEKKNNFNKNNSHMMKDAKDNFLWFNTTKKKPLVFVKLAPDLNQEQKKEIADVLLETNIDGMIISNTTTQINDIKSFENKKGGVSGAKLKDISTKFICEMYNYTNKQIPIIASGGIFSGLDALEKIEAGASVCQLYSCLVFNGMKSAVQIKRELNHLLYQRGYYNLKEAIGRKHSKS

SMILES | z-score [1] | z-score [2] | z-score [3] | z-score [4] | z-score [5] | z-score [6] | z-score [7] | z-score [8] | z-score [9] | z-score [10] | z-score [11] | z-score [12] | z-score [13] | composite z-score [14] | z-score [15] | z-score [16] | z-score [17] | z-score [18] | z-score [19] | composite z-score [20]
CO[C@H]1O[C@H](CO)[C@@H](OC(=O)CCc2ccccc2)[C@@H]2OC(=O)[C@@H](Cc3ccccc3)C/C=C/C[C@H](Cc3ccccc3)C(=O)O[C@@H]12 | 1.7 | 0.271 | 0.514 | -0.753 | -0.711 | 0.358 | 0.669 (inactive) | 0.578 | -0.946 | 1.2 (inactive) | 0.195 | -0.559 (inactive) | -0.887 (inactive) | -1.53 (inactive) | -0.661 (inactive) | 0.532 (inactive) | 1.06 (inactive) | 1.79 (inactive) | 0.943 | 0.913
CCC1=C2CN(Cc3ccccc3)[C@@H](C(=O)Cc3ccccc3)C2C=CCC1 (stereo not given in full) | 0.0398 | 1.47 | -0.342 | 0.435 | -0.96 | 0.821 | 0.152 (inactive) | 0.424 | -0.948 | 0.822 (inactive) | 0.999 | -3.13 (inactive) | -0.192 (inactive) | -3.14 (inactive) | -1.61 (inactive) | 0.129 (inactive) | 0.941 (inactive) | -0.0333 (inactive) | -0.0509 | 0.0554
C#Cc1cc2ccccc2oc1=O | -1.35 | -1.04 | -0.651 | -0.932 | -0.414 | -1.5 | 0.272 (inactive) | 0.923 | -0.99 | -0.629 (inactive) | 0.236 | -5.07 (inactive) | -1.05 (inactive) | -0.748 (inactive) | -0.0322 (inactive) | -0.874 (inactive) | -1.46 (inactive) | -1.25 (inactive) | -1.14 | -0.172
O=C1O[C@H](c2ccccc2)[C@H](c2ccccc2)N2[C@H]1[C@@H](C(=O)O)[C@]1(C(=O)Nc3ccc(C#CCCO)cc31)[C@H]2c1ccccc1OCCO | -0.0678 | 1.32 | -0.187 | 0.0409 | -0.353 | -0.892 | -0.426 (inactive) | -0.616 | 0.884 | -0.0294 (inactive) | -0.732 | -0.498 (inactive) | 0.716 (inactive) | -0.408 (inactive) | 0.573 (inactive) | 0.626 (inactive) | -0.88 (inactive) | -1.22 (inactive) | 1.5 | 0.177
CCCNC(=O)[C@@]1(C)c2ccccc2C(=O)N(c2ccc(C)cn2)[C@H]1c1ccc(CO)cc1 | 0.666 | 0.343 | -0.146 | -0.108 | 0.526 | 0.204 | -0.0622 (inactive) | 0.0215 | 0.43 | -0.407 (inactive) | -0.112 | -0.397 (inactive) | 0.268 (inactive) | -0.281 (inactive) | 0.484 (inactive) | -0.306 (inactive) | -0.398 (inactive) | -0.586 (inactive) | -0.388 | -0.127
C=C(/C(=C/C[C@H](OC(C)=O)c1ccc(CO)o1)c1cnc2ccccc2c1)C(C)C | -0.166 | 0.283 | -0.7 | -1.36 | -1.47 | -1.36 | -0.524 (inactive) | 0.867 | 0.246 | 0.643 (inactive) | 0.523 | -0.269 (inactive) | -0.575 (inactive) | -7.07 (inactive) | 0.898 (inactive) | 0.376 (inactive) | 0.307 (inactive) | -0.219 (inactive) | -0.659 | -0.0095
CCOC(=O)C[C@H]1[C@H](OC(=O)c2ccc(C(=O)c3ccccc3)cc2)[C@@H](NC(=O)c2ccc(-c3ccccc3)cc2)c2cc(OCCCO)ccc2N1C(=O)Cc1ccc(OC)cc1 | -0.61 | 0.122 | -0.461 | 0.727 | -0.205 | 1.57 | -0.0721 (inactive) | -0.807 | -0.551 | -0.131 (inactive) | 0.247 | 0.401 (inactive) | -0.176 (inactive) | 0.25 (inactive) | -0.358 (inactive) | 0.225 (inactive) | -0.224 (inactive) | 0.424 (inactive) | -0.0952 | -0.0994
COc1ccc([Si](C)(C)[C@H]2[C@H](CC(=O)N3Cc4ccccc4C[C@H]3CO)O[C@@]3(C(=O)N(Cc4ccc(N5CCOC5=O)cc4)c4ccccc43)[C@@H]2C)cc1 | -0.135 | 1.35 | -0.919 | -2.92 | -4.23 | -0.0556 | 0.19 (inactive) | -1.04 | -1.94 | -0.0717 (inactive) | -0.418 | -0.895 (inactive) | -3.41 (inactive) | -1.03 (inactive) | 0.732 (inactive) | 0.543 (inactive) | 0.166 (inactive) | -0.207 (inactive) | -2.27 | -0.105
CC(C)C[C@@H]1NC(=O)[C@@H]2C[C@H](C(=O)NCCCCCCN)[C@H](c3cccc(OCCO)c3)N2C1=O | -0.038 | 0.971 | -0.822 | 0.206 | -0.703 | -0.39 | 0.433 (inactive) | -0.84 | 0.519 | -0.862 (inactive) | -0.821 | -0.568 (inactive) | 0.542 (inactive) | 1.05 (inactive) | 0.379 (inactive) | 0.473 (inactive) | -0.0795 (inactive) | -0.74 (inactive) | -0.0399 | 0.0264
